Test results reported in PubChem BioAssay (NCATS).
Results filed as inconclusive are left out. Calls of active or inactive are those of the source. Unless noted, calls come from the whole dose curve; as a rule, active = well fitted curve in the direction sought with a large enough effect; inconclusive = small, poorly fitted or top-dose-only effect, or another doubt; inactive = no such curve, though single readings can be large; an effect the other way counts as inactive or inconclusive.

Key:
[1] = HEK293 12hr Apoptosis Induction qHTS against the NCATS CANVASS Library (AID 1347361); note: potency is the fitted concentration of half-maximal effect
In short: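 Luminescent caspase-3/7 signal, proportional to enzyme activity, was recorded from HEK293 cultures in DMEM + 10% FBS treated for 12 hours with titrated natural products (11 points). Doxorubicin (0.1nM - 4uM) served as control.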

[2] = qHTS for ATAD5 Agonist screened against the NCATS CANVASS Library (AID 1347367);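 note: luciferase reporter driven by ATAD5 which rises upon DNA damage; 0% is about no effect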
In short: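 Genotoxicity was scored as increased ATAD5-luciferase luminescence in HEK293T after 16hr of exposure, with cell viability measured by fluorescence beforehand in the same well.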

[3] = G06 Cancer Cell Toxicity qHTS against the NCATS CANVASS Library (AID 1347368); note: nearly all actives have a fitted effect of over 60% in size; note: potency is the fitted concentration of half-maximal effect
In short: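 Cells were plated at 500 per well, then compounds were added over an 11-point range. After 72 hr at 37C, CellTiterGlo was added and luminescence measured as ATP content.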

[4] = qHTS for Hypoxia signaling pathway (HIF-1) agonists against the NCATS CANVASS Library (AID 1347375); note: 0% is about no effect
In short: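 Cells plated and rested 5 h, compounds pinned in DMSO across 11 concentrations, incubated 17 h at 37C, loaded with CCF4-AM for 2 h, fluorescence read at 460 and 530 nm, then CellTiter-Glo luminescence measured for viability and normalization.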

[5] = qHTS for activators of Nrf2/ARE signaling pathway screened against the NCATS CANVASS Library (AID 1347391); note: nearly all actives have a fitted effect of over 60% in size; note: potency is the fitted concentration of half-maximal effect
In short: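 Beta-lactamase reporter signal, read as 460 and 530 nm emission under 405 nm excitation after 2 h CCF4 loading, reflected ARE activation in HepG2 cells treated 16 h with an 11-point series.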

[6] = Vero-766 cells viability qHTS against the NCATS CANVASS Library: Counterscreen for Zika virus inhibition assay (AID 1347394); note: % is set by controls: 0 for no effect and ±100 for the full control effect; nearly all actives have a fitted effect of over 60% in size
In short: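 Counterscreen for toxicity: Vero 766 cells exposed 72 h to an 11-point compound series, viability by CellTiter-Glo.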

[7] = Redox Reaction Profiling qHTS: Assay Interference Panel against the NCATS CANVASS Library (AID 1347401);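 note: 100% = activation by 2 µM chloranil control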
In short: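 Quantitative HTS over an 11-point series was run in HEPES pH 7.3 with 50 mM NaCl, 200 uM DTT and 5 uM resazurin. Initial and 15-min resorufin fluorescence readings were taken.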

[8] = qHTS for Antimalaria activity screened against the NCATS CANVASS Library (AID 1347380); note: nearly all actives have a fitted effect of over 40% in size; note: potency is the fitted concentration of half-maximal effect;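 for activity change, negative = inhibition: Plasmodium falciparum strain Dd2 asexual parasites grown in red blood cells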
In short: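 Compounds are titrated over 11 concentrations onto Dd2 parasite cultures (0.3% parasitemia, 2.5% hematocrit). Growth over 72 h at 37C in low oxygen is measured as SYBR Green DNA fluorescence after lysis.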

[9] = qHTS for inhibitors of ER calcium dysfunction: SERCaMP assay screened against the NCATS CANVASS Library (AID 1347393); note: nearly all actives have a fitted effect of over 40% in size; note: potency is the fitted concentration of half-maximal effect;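 for activity change, negative = inhibition: % is set by controls: 0 for no effect and ±100 for the full control effect; lower secreted reporter signal means inhibitor of ER calcium depletion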
In short: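 qHTS in SH-SY5Y reporter cells: 16 h compound pretreatment, 4 h thapsigargin, then secreted Gaussia luciferase measured by luminescence.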

[10] = ZIKV-mCherry secondary qHTS for Zika virus inhibitors (AID 1347158); note: top concentration of the series differs between compounds
In short: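 Compounds were tested in Vero monkey kidney cells infected with recombinant mCherry-expressing Zika virus at MOI 1 for 48-72 h at 37 °C. Fixed cells were nuclear-stained and imaged, and infection rate was taken as the fraction of mCherry-positive cells.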

[11] = test system: Zika virus NS2B-NS3 protease (linked construct); assay: 384 well plate NINDS Rhodamine confirmatory qHTS for Zika virus inhibitors (AID 1347164); note: potency is the fitted concentration of half-maximal effect; nearly all actives have a fitted effect of over 65% in size
In short: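 Cleavage of Ac-LKRR-Rhodamine 110 (10 microM final) by linked protease (final 5, 30 or 60 nM) was followed as fluorescence at 485/538 nm after 25 min, room temperature, dark. Compounds preincubated ~15 min.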

[12] = qHTS Assay for Lipid Storage Modulators (AID 1519; calls by dose curve; for activity change, negative = inhibition: % is set by controls: 0 for no effect and ±100 for the full control effect); conditions: Drosophila S3 cells, BODIPY lipid droplet/cell ratio, laser cytometry, cells loaded with oleic acid
In short: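 Cells seeded at 5,000 per well were treated with compounds over a concentration series and loaded with oleic acid (400 uM, as added). Lipid droplet fluorescence (488 nm excitation, 500-530 nm channel) was read by laser-scanning cytometry and normalized to 20 uM Triacsin C.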

CC1=CC[C@@]2(C[C@@H]1O)[C@@H](C(=O)O)CC[C@H]2C(C)C
inactive: Potency [1] | Potency [2] | Potency [3] | Potency [4] | Potency [5] | Potency [6] | Potency [7]

C[C@H]1C[C@@H]([C@@H]2CC[C@]34O[C@H](CC[C@@]35C[C@H](C)C(=O)O5)CN24)OC1=O
inactive: Potency [2] | Potency [3] | Potency [4] | Potency [8] | Potency [5] | Potency [9] | Potency [6]

C[C@@H]1O[C@H](c2c(O)cc(O)c3c(=O)cc(-c4ccc(O)cc4)oc23)[C@H](O)[C@H](O)[C@H]1O
inactive: Potency [1] | Potency [3] | Potency [4] | Potency [5] | Potency [9] | Potency [6] | Potency [7]

C[C@@]12C[C@@H](C[C@H]3C(=O)O[C@@H](c4ccoc4)[C@H](OC(=O)c4ccccc4)[C@@H]31)OC2=O
inactive: Potency [1] | Potency [3] | Potency [8] | Potency [5] | Potency [9]

O=Cc1ccc2n1C[C@@]1(OC2)O[C@H](CO)[C@@H](O)[C@@H]1O
inactive: Potency [2] | Potency [3] | Potency [4] | Potency [8] | Potency [5] | Potency [9] | Potency [6] | Potency [7]

O=Cc1ccc2n1C[C@@]1(C[C@H](O)[C@@H](CO)O1)OC2
inactive: Potency [2] | Potency [3] | Potency [4] | Potency [8] | Potency [5] | Potency [9] | Potency [7]

O=C(O)[C@@]12COC3(O)C1CCN1CC[C@H]3[C@@H]1c1c2[nH]c2ccccc12
inactive: Potency [1] | Potency [2] | Potency [3] | Potency [4] | Potency [8] | Potency [5]

Cc1oc2c(cc(NS(=O)(=O)c3ccc(F)cc3)c3ccccc32)c1C(=O)OCc1ccccc1
inactive: Potency [10]
active: Potency [11] 158 µM

O=C(O)Cc1c[nH]c2ccccc12
inactive: Potency [1] | Potency [4] | Potency [5] | Potency [9] | Potency [6] | Potency [7]

COc1cc(/C=C/C(=O)O)ccc1O
active: Potency [8] 0.0033 µM
17.5%: max response ([12]; measured here: lipid channel max response)
5.04%: max response ([12]; measured here: cell count channel max response)
inactive: activity change, negative = inhibition ([12]; at 57.5 µM (top of the series)) 8.29% | Potency [1] | Potency [3] | Potency [5] | Potency [9] | Potency [6]

C=C1C[C@@]23C=CC(=O)[C@@](C)(CCC(=O)Nc4c(O)ccc(C(=O)O)c4O)C2C[C@@H]1CC3 (stereo not given in full)
active: Potency [5] 18.6 µM
inactive: Potency [1] | Potency [2] | Potency [4] | Potency [8] | Potency [9] | Potency [6]

O=C1c2c(O)cc(O)cc2O[C@@H](c2ccc(O)cc2)[C@@H]1c1c(O)cc(O)c2c(=O)cc(-c3ccc(O)c(O)c3)oc12
inactive: Potency [1] | Potency [2] | Potency [5] | Potency [9] | Potency [6] | Potency [7]

OCc1ccc2ocnc2c1
inactive: Potency [1] | Potency [2] | Potency [3] | Potency [4] | Potency [8] | Potency [5] | Potency [9] | Potency [7]

CC(=O)O[C@@H]1C=C2C(=O)OC[C@]2(O)[C@@]2(C)CCCC(C)(C)[C@H]12
inactive: Potency [2] | Potency [5] | Potency [9] | Potency [7]
active: Potency [3] 10.5 µM | Potency [8] 0.0188 µM

C=C[C@]1(C)CC[C@@H]([C@H](C)C(=O)OCC)O1
inactive: Potency [2] | Potency [4] | Potency [9] | Potency [6]

Oc1ccc(C2c3c(O)cc(O)cc3[C@@H]3C(c4ccc(O)cc4)c4c(O)cc(O)cc4[C@H]23)cc1 (stereo not given in full)
inactive: Potency [1] | Potency [2] | Potency [3] | Potency [5] | Potency [9] | Potency [7]

C=C(C)C(=O)O[C@H]1C[C@H](C)[C@@H](OC(C)=O)CC[C@@]2(C)O[C@@H]2[C@H]2OC(=O)C(COC(C)=O)=C12
active: Potency [1] 9.35 µM | Potency [3] 2.64 µM | Potency [9] 0.86 µM
inactive: Potency [7]

CC1C(=O)C23CCC1C[C@@]21O[C@H]2C(C)(C)C=CC(=O)[C@@]23COC1=O (stereo not given in full)
inactive: Potency [2] | Potency [3] | Potency [5] | Potency [9] | Potency [6]

CC1(C)C=Cc2c(ccc3c2OC[C@@H](c2ccc(O)cc2O)C3)O1
inactive: Potency [1] | Potency [3] | Potency [6] | Potency [7]
active: Potency [9] 30.5 µM

CO[C@H]1/C=C/CC[C@@H](S[C@@H]2O[C@H](CO)[C@@H](O)[C@H](O)[C@H]2O)CC(=O)O[C@@H](/C(C)=C/[C@H](C)C(=O)CCCC2CC(=O)NC(=O)C2)[C@@H](C)[C@@H]1O
active: Potency [3] 1.48 µM
inactive: Potency [1] | Potency [8] | Potency [5] | Potency [9]
